High-throughput results from PubChem BioAssay.
A selection: hits, their analogues and other compounds. The true share with any hit is near 17%.
TDP1 cell noCPT – qHTS for Inhibitors of human tyrosyl-DNA phosphodiesterase 1 (TDP1): qHTS in cells in absence of CPT; DT40 Tdp1-/- hTDP1 cells, no CPT, ATP luminescence, 48 h; Potency, µM (top dose mostly 46.2 µM), inactives show top-dose activity change, negative = growth inhibition, hits mostly inhibitors; 420,000 compounds, 15% hits; AID 686978, 2013; also: % is scaled to controls: 0 for no effect and ±100 for the full control effect; nearly all actives have a fitted effect of over 55% in size
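Cells were dispensed at 400 per well, compounds added by pin tool, plates incubated ≥48 hr at 37 °C, then CellTiter-Glo added for 30 min at room temperature before luminescence reading. Line: DT40 Tdp1-/- complemented with hTDP1; camptothecin omitted.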
TDP1 cell CPT – qHTS for Inhibitors of human tyrosyl-DNA phosphodiesterase 1 (TDP1): qHTS in cells in presence of CPT. chicken DT40 Tdp1-/-;hTDP1 cells + 20 nM CPT, ATP luminescence, 48 h. Potency, µM (top dose mostly 46.2 µM), for the others: top-dose activity change, negative = growth inhibition, hits mostly inhibitors. 420,000 compounds, 12% hits. AID 686979, 2013; also: % is scaled to controls: 0 for no effect and ±100 for the full control effect; nearly all actives have a fitted effect of over 55% in size
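Chicken DT40 Tdp1-/- cells stably complemented with human TDP1 were seeded at 400 cells/well in medium containing 20 nM camptothecin, exposed to pin-transferred compounds, and grown at 37 °C for at least 48 hr. Viability was read as ATP luminescence.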
ClpP mod – qHTS Assay for Activators of ClpP. ATP-dependent Clp protease proteolytic subunit (Bacillus subtilis (strain 168)), P80244. purified B. subtilis ClpP, FRET peptide cleavage, 20 min. Potency, µM (highest dose often 57.5 µM), for inactives: top-dose activity change, negative = active. 340,000 compounds, 1.9% hits. AID 651965, 2013; active = well fitted falling curve with a large enough effect; inconclusive = small, poorly fitted or top-dose-only effect; inactive = no such curve, though single readings can be large or run the other way; also: the source files actives as falling curves though it sought activators and does not explain the sign; nearly all actives have a fitted effect of over 65% in size
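Purified B. subtilis ClpP, 10 microg/mL final in Tris/HCl pH8 with KCl, BSA, glycerol and Tween-20, cleaved an Abz/nitrotyrosine-quenched decapeptide. Fluorescence (ex 320, em 430) was read at 0 and 20 min at room temperature. Delta was normalized to 5.8 microM ADEP and DMSO/no-enzyme controls.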
TDP1 block – qHTS Assay for Inhibitors of Tyrosyl-DNA Phosphodiesterase (TDP1); Tyrosyl-DNA phosphodiesterase 1 (Homo sapiens), Q9NUW8; recombinant TDP1, AlphaScreen DNA substrate cleavage; Potency, µM (series often up to 130 µM), inactives show top-dose activity change, negative = inhibition, hits mostly inhibitors; 350,000 compounds, 0.28% hits; AID 485290, 2010; also: % is scaled to controls: 0 for no effect and ±100 for the full control effect; nearly all actives have a fitted effect of over 40% in size
Target sequence (Q9NUW8 whole entry, looked up): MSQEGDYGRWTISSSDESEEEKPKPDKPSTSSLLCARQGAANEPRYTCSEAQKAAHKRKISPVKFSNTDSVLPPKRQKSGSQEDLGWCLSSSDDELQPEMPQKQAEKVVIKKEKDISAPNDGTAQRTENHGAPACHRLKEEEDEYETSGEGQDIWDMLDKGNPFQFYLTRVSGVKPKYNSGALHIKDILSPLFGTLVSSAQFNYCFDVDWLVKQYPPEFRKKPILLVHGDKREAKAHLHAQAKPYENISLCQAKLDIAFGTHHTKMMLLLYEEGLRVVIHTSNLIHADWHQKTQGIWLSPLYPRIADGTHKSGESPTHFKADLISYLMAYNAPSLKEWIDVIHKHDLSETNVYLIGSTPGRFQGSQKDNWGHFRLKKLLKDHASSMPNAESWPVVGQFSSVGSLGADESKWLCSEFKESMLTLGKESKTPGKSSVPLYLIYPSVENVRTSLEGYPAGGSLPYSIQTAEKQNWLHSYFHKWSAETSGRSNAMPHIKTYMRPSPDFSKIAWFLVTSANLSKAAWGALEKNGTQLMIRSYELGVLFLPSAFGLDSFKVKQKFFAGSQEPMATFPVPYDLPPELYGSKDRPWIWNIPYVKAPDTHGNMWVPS
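E. coli-derived human Tdp1, 1 nM final. Cpd preinc 15 min RT; substrate 15 nM final, 5 min RT; AS bead mix 10 ug/ml final, 10 min RT. Signal loss = tyrosine-FITC cleavage. No-enzyme wells = max signal.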
The depositor's hits bear a star; ? = inconclusive; · = not tested or not shown; [ ] = remark or other dose. Unless noted, calls follow the shape of the dose curve; as a rule, active = well fitted curve in the direction sought with a large enough effect; inconclusive = small, poorly fitted or top-dose-only effect, or another doubt; inactive = no such curve, though single readings can be large; an effect the other way counts as inactive or inconclusive. Potency is read from the fitted curve at half-maximal effect.

SMILES	TDP1 cell noCPT	TDP1 cell CPT	ClpP mod	TDP1 block
O=C(CSc1nc2[nH]c(=O)cc(O)c2s1)Nc1nncs1	-15%	-21%	·	·
COc1cccc(Cn2cnc(-c3ccccc3OC)c2C2CC2)c1	21µM*	?	-8%	·
CCOC(=O)N1CCN(C(=O)c2ccc(NS(=O)(=O)c3ccc(C)cc3)cc2)CC1	13µM*	18µM*	0%	8%[56.1 µM]
OC[C@H]1O[C@@H](c2nc3ccc(-c4nc(-c5ccc(Br)cc5)no4)cc3[nH]2)C[C@@H]1O	16µM*	16µM*	2%	·
Clc1ccc(SCCN2CCNCC2)cc1	18µM*	?	2%	3%
O=C(CCSc1ccccn1)c1ccccc1	2.6µM*	2.3µM*	·	-4%
Cc1ccc(-c2nc(C#N)c(NCc3cccc4c3OCO4)o2)cc1	1%	2%	32µM*	3%
COc1ccccc1-c1cc(NC=O)c2ncc(-c3cccc(C(C)=O)c3)n2c1	7.3µM*	6.5µM*	-16%	·
CNS(=O)(=O)c1cccc(C(=O)OCC(=O)c2c(N)n(Cc3ccccc3)c(=O)n(C)c2=O)c1	?	15µM*	-3%	·
CCOC1=C2CN(S(=O)(=O)c3ccc(C)cc3)[C@H](c3ccccc3)C[C@@H]2N(S(=O)(=O)c2ccc(C)cc2)[C@H](c2cccc(C)c2)C1	-22%	-6%	-4%	·
CC(c1cccs1)N(C(=O)Nc1ccccc1)C1CCCCC1 (stereo not given)	14µM*	16µM*	0%	1%
CCOC(=O)N1CCC(NC(=O)c2ccc3c(c2)sc2nc(-c4ccc(OC)cc4)cn23)CC1	·	·	·	6%
COc1cccc(-c2cnc3c(NC(C)=O)cc(-c4cccc(C(=O)N(C)C)c4)cn23)c1	?	?	-11%	·
O=C(NCc1ccc(Cl)cc1)c1ccc(NC(=O)N2CC3CCCN3c3ccccc32)cc1 (stereo not given)	18µM*	16µM*	0%	13%
COc1ccc(Nc2cc(C(=O)NC3CCCC3)c3ccccc3n2)c(OC)c1	?	?	14%	9%
CCOC(=O)c1ccc(NC(=S)NNC(C)(C)C)cc1	5.8µM*	5.8µM*	2%	·
Fc1ccccc1CNCCCSc1nnnn1-c1ccccc1	?	16µM*	3%	-4%
COc1cccc([C@@H]2Oc3ccc(OC)cc3/C(=N/OC[C@@H](C)[C@H](OCc3ccccc3)C(C)C)[C@@H]2O)c1	·	·	·	5%[21 µM]
COc1ccc(-n2c(/C=C/c3cccc(C(F)(F)F)c3)nc3ccccc3c2=O)cc1Cl	13µM*	8.2µM*	0%	5%
CC(C)Oc1ccc(F)cc1-c1cc(C(=O)NCc2ccc(F)cc2)[nH]n1	?	26µM*	-14%	·
O=C(/C(=C/O)N=Nc1ccc(Cl)cc1)c1ccncc1	26µM*	15µM*	11%	12%
CCCOc1ccc(-c2c(=O)n(OCc3ccc([N+](=O)[O-])cc3)c3ccccc3[n+]2[O-])cc1	-13%	-18%	28µM*	2%
Oc1c(C(c2ccc(Cl)cc2)N2CCOCC2)sc2nc(-c3ccco3)nn12 (stereo not given)	-18%	-8%	0%	3%
CCNc1nc(NCC)n2c(SCC(=O)Nc3cc(Cl)ccc3OC)nnc2n1	?	?	2%	·
O=C1OCCN1C(=O)[C@H]1[C@H](c2ccc([N+](=O)[O-])cc2)C(c2ccc(F)cc2)=NN1c1ccc(Br)cc1	15µM*	?	-4%	2%[56.1 µM]
SMILES	TDP1 cell noCPT	TDP1 cell CPT	ClpP mod	TDP1 block
COc1ccc(CCNC(=O)CSc2ccccc2)cc1OC	-14%	7%	3%	-3%
CCOc1cc(C2c3c(-c4cc(C)ccc4O)n[nH]c3C(=O)N2CCCOC(C)C)ccc1O (stereo not given)	?	?	-4%	1%
CC[C@@]1(O)C(=O)OCc2c1cc1n(c2=O)Cc2cc3c([N+](=O)[O-])cccc3nc2-1	0.21µM*	0.034µM*	·	·
O=C(c1ccc(S(=O)(=O)N2CCOCC2)cc1)N(c1cccc(Cl)c1)C1C=CS(=O)(=O)C1 (stereo not given)	-14%	3%	0%	3%
CCC(=O)OCCNc1cc(Sc2nc3ccccc3[nH]2)c2nonc2c1[N+](=O)[O-]	2.9µM*	2.3µM*	-15%	-6%
Cc1cccc(OC(C)C(=O)N2CCC(c3nc4ccccc4o3)CC2)c1C (stereo not given)	23µM*	?	1%	7%
O=C(COC(=O)c1ccccc1NCCO)NCCc1ccccc1	-28%	-12%	14µM*	·
CCc1ccccc1-n1c(N)c(C(=O)OC)c2nc3ccccc3nc21	?	-19%	4%	·
CCNC(=O)n1cc(-n2cncn2)c(-c2ccc(Cl)cc2)n1	-23%	0%	·	4%
O=C(CCC(=O)N/N=C/c1c[nH]c2ccccc12)NCc1ccccc1	-20%	-8%	-20%	3%
CCN1C(=O)CC(CC(=O)N2CCCCC2c2nccs2)(c2ccccc2C)C1=O (stereo not given)	-12%	-2%[9.04 µM]	·	·
CCCCCCCCCCCCCCCCCCCCCC(=O)Nc1ccn([C@@H]2O[C@H](CO)[C@@H](O)[C@@H]2O)c(=O)n1	3.3µM*	2.7µM*	·	·
S=C(NCC1CCCO1)N1CCN(c2ccccc2)CC1 (stereo not given)	-6%	1%	·	8%
Cc1ccc(-n2nc3c(N4CCC(C(=O)NCc5cccc(F)c5)CC4)nnc(C)c3c2C)cc1	18µM*	?	?	40µM*
Cc1ccc(C)c(Cn2nnc(C(=O)NCc3ccccc3)c2N)c1	?	-16%	1%	1%
COc1ccc(C(=O)NCC(c2cccnc2)N2CCc3ccccc32)cc1OC (stereo not given)	21µM*	15µM*	3%	-4%
Cc1nc2cc(-c3ccccc3)sc2c(=O)n1N	?	16µM*	-10%	-8%
CCOC(=O)N1CCN(S(=O)(=O)/C=C/c2ccccc2)CC1	-12%	-26%	0%	0%
CNc1nc2c(N)ncnc2n1[C@@H]1O[C@@H]2COP(=O)(O)O[C@H]2[C@H]1O	·	·	·	10%
O=[N+]([O-])c1cc2c(cc1/C=N/Nc1nc(N3CCCC3)nc(N3CCCC3)n1)OCO2	-23%	0%	·	-5%
Cc1cn([C@H]2C[C@H](O)[C@@H](CCC(=O)NCc3ccccc3)O2)c(=O)[nH]c1=O	-106%	-98%	4%	·
CCCCOCCCNC(=O)C[C@@H]1C[C@@]2(C(=O)OC)CCCCC=C2N(Cc2ccccc2)C1=O	13µM*	18µM*	3%	·
Cc1c(Cl)cccc1NC(=O)CN1C(=O)c2ccccc2Sc2ncccc21	?	?	-1%	-3%
COc1cccc(N2CCN(C(=O)c3ccc4nc[nH]c4c3)CC2)c1	10%	-13%	1%	7%
